# Laboratory results from article PMC13423814.
# Experiments:
# [1] = molecular target: 26S proteasome non-ATPase regulatory subunit 5 (UniProt Q16401)
# [2] = molecular target: Histone H2B type 1-L (UniProt Q99880)
# [3] = molecular target: Large ribosomal subunit protein eL28 (UniProt P46779)
# [4] = molecular target: Twinfilin-1 (UniProt Q12792)
# [5] = molecular target: Heterochromatin protein 1-binding protein 3 (UniProt Q5SSJ5)
# 26S proteasome regulatory subunit 4, P62191, sequence (P62191 whole entry): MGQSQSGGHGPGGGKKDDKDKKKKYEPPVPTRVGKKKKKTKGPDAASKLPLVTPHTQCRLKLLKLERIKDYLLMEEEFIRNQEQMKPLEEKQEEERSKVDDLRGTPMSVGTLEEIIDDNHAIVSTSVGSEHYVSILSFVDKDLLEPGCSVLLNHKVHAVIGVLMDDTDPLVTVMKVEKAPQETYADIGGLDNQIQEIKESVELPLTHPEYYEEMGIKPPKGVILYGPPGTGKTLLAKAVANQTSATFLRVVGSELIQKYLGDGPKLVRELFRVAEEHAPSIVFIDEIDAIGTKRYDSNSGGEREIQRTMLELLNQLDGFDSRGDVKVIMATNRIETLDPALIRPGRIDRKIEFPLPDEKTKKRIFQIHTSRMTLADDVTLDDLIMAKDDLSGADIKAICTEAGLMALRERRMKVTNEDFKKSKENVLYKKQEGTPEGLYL
# Histone H2A.V, Q71UI9, sequence (Q71UI9 whole entry): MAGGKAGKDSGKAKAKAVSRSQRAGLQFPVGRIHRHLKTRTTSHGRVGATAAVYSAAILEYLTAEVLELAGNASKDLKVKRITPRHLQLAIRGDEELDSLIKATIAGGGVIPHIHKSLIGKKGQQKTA
# 26S proteasome non-ATPase regulatory subunit 5, sequence (Q16401 whole entry): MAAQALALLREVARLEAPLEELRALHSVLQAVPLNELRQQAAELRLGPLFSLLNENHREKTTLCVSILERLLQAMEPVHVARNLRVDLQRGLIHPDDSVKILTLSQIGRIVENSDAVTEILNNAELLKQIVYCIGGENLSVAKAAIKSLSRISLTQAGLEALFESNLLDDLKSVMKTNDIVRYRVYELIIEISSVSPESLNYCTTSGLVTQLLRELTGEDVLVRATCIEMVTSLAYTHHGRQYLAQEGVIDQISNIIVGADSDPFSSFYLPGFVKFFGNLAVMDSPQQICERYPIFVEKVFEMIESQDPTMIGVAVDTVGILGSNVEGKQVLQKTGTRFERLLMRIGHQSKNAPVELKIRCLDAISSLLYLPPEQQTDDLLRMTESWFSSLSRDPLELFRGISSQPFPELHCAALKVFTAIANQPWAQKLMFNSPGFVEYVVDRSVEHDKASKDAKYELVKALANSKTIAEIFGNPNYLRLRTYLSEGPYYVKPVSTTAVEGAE
substance,measurement,setting,value
"26S proteasome regulatory subunit 4, P62191",listed as a hit,[1],yes
"Histone H2A.V, Q71UI9",listed as a hit,[2],yes
"Calmodulin-3, P0DP25",listed as a hit,[3],yes
"Actin, cytoplasmic 1, P60709",listed as a hit,[4],yes
"Histone H4, P62805",listed as a hit,[5],yes
